# Screening results (PubChem BioAssay)
# PV pol inh: poliovirus RdRp elongation inhibitors, primary screen, biochemical, fluorescence polarization, total intensity. Genome polyprotein (Poliovirus type 1 (strain Mahoney)), P03300. poliovirus polymerase elongation; hits give low values. % elongation, % (compound at 16.7 µg/mL). 0.66% of 150,000 active. AID 588519, 2011; in the data active = % elongation below about 90%
# Mtb MenB inh: M. tuberculosis MenB inhibitors, primary screen, biochemical, absorbance | inhibition, % (no concentration beside the values) | MenB enzyme assay, absorbance read-out | 1,4-dihydroxy-2-naphthoyl-CoA synthase (Mycobacterium tuberculosis (strain ATCC 25618 / … | AID 540299, 2011 | 0.43% of 100,000 active; in the data active = inhibition above about 21%, passing the limit was not always enough
# Target sequence (P9WNP5 whole entry, looked up): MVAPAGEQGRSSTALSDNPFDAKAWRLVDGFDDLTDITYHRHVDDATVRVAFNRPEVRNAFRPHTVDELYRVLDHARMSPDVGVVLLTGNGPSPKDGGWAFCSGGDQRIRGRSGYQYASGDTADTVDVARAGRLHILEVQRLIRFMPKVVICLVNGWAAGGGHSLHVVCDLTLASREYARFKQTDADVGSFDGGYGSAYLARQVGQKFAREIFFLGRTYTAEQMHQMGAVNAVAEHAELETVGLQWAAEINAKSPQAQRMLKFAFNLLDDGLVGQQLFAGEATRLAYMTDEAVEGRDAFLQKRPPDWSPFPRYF
# Mtb MbtI inh: MbtI salicylate synthase inhibitors, primary screen, biochemical, fluorescence intensity; purified MbtI enzyme, fluorescence intensity read-out; inhibition, % (no concentration beside the values); 0.89% of 100,000 active; AID 493033, 2011; P9WFX0; in the data active = inhibition mostly above about 56%, no sharp cut-off; inactive = mostly below about 77%
# Starred values were filed as active, the others as inactive; nt = no result given. The list is not random: actives were taken first. Their share in the collection is about 1.4%.
SMILES,PV pol inh,Mtb MenB inh,Mtb MbtI inh
CC1SC(=S)NN1c1ccccc1 (stereo not given),98,nt,88*
CCC(C)(C)Nc1ncccc1C(=O)O,102,31,3
CCOc1ccc(C(=O)c2c(N)c(-c3nc(-c4ccc5c(c4)OCO5)cs3)c3ccccn23)cc1,105,nt,nt
COc1ccccc1-c1nnc(SCC(=O)C(C)(C)C)n1Cc1ccco1,106,5,-4
CC(NC(=O)Nc1c[nH]c2ccccc2c1=O)c1ccncc1 (stereo not given),103,-35,89
Cc1ccc(-c2csc(-n3sc4ccccc4c3=O)n2)cc1,99,nt,87*
Cc1ccc(S(=O)(=O)/N=C2\C=CC(=O)c3ccccc32)c(C)c1,98,-32,10
COc1ccc(CNC(=O)Nc2cn(CC(C)C)c(=O)c3ccccc23)cc1,60*,nt,nt
N=C(N)SCc1csc(N)n1,87*,7,nt
c1ccc(-c2nc(NC3CCCCC3)s[n+]2-c2ccccc2)cc1,100,nt,91*
CCCNC(=O)c1ccc(NC(C)=O)cc1,107,-8,nt
Cn1cnc(S(=O)(=O)N2CCC(C(=O)NCc3ccccc3)CC2)c1,102,nt,nt
Cc1nn(-c2ccccc2)c2c1nc(CCC(=O)NCC1CCCO1)c(=O)n2C (stereo not given),102,6,-23
O=C(COc1ccc2c(c1)CCC2)N(Cc1nnc(-c2ccc(Cl)cc2)o1)C1CC1,104,-31,-8
CC(NC(=O)c1ccc(F)cc1)C(=O)O (stereo not given),102,38*,49
Cc1ccc(NCC(=O)N=Nc2c(O)[nH]c3ccccc23)cc1,106,-70,4
CCOC(=O)c1c(-c2ccc(C)cc2)csc1NC(=O)c1cc(-c2ccc(OC)cc2)on1,105,nt,nt
O=C(c1cc2ccccc2o1)N1CCCC(c2nc3ccccc3s2)C1 (stereo not given),107,-34,2
Cc1ccc(-c2cc3nc4c(c(C(F)(F)F)n3n2)CCC4)cc1,100,8,-2
O=C(c1ccc(Nc2nc3ccccc3n3cnnc23)cc1)N1CCN(C2CCCCC2)CC1,99,-11,2
CCN1C(=O)C(=Cc2ccc(-c3ccc(Br)c(Cl)c3)o2)C(=O)N(CC)C1=S,99,4,90*
Cc1c(/C=N/NC(=O)c2cncc(Br)c2)c2ccccc2n1C,101,-40,-27
C=CCn1c(C(C)Oc2ccc(Cl)cc2Cl)n[nH]c1=S (stereo not given),103,-16,38
COC(=O)c1nn(-c2ccccc2)c(=O)c2c(N)sc(C)c12,73*,-13,76*
COCCCn1c(-c2c(C)oc3ccccc23)cs/c1=N\S(=O)(=O)c1ccccc1,103,-35,2
Cc1cc(N2CCOCC2)nc([S+]2CCCC2)n1,100,5,3
CC(C)(C)c1cc(NC(=O)COC(=O)c2ccc(Br)o2)n(-c2ccccc2)n1,100,14,11
Cc1ccc(-n2c(C)cc(P(=S)(N3CCOCC3)N3CCOCC3)c2C)c(C)c1,92,-133,69*
Cc1cccc(C(=O)Nc2ccccc2C#N)c1,100,26,55
